# B1: unnamed (peptide)
# chain: GKLKHIPRRPYEIER
# B2: unnamed (peptide)
# chain: DKKTKPTPPPKPSHL
# B3: unnamed (peptide)
# chain: RAPPPVPKKPSSRIA
# B4: unnamed (peptide)
# chain: NVLRKILEIPLHSFS
# Molecular target: AgAbp1
# Experiment: SPOT peptide array binding signal intensity (averaged, normalized) (arbitrary units (background-subtracted, floor 0; scale differs between SH3 domains)); higher = stronger binding of the SH3 domain to the peptide
# Method in brief: (§1)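 The binding signal is the normalized, background-subtracted spot intensity averaged over replicates; its arbitrary units differ between domains. It was obtained by incubating 10 μg/ml GST-fused SH3 domains from four yeast species overnight at 4°C in TBS-based blocking buffer on cellulose membranes with synthetic 15-mer peptides, cysteines replaced by serines, then detecting with anti-GST antibody, HRP anti-mouse secondary and luminol.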
row,Binder,SPOT peptide array binding signal intensity
1,B1,3.5
2,B2,1090
3,B3,8420

# Molecular target: AgBbc1
# Experiment: as above
# Method in brief: as §1
row,Binder,SPOT peptide array binding signal intensity
1,B1,102
2,B2,24.8
3,B3,1600

# Molecular target: AgBem1-D1
# Experiment: as above
# Method in brief: as §1
row,Binder,SPOT peptide array binding signal intensity
1,B1,14
2,B2,≤ 0
3,B3,51.5

# Molecular target: AgBzz1-D1
# Experiment: as above
# Method in brief: as §1
row,Binder,SPOT peptide array binding signal intensity
1,B1,11
2,B2,61
3,B3,3320

# Molecular target: AgBzz1-D2
# Experiment: as above
# Method in brief: as §1
row,Binder,SPOT peptide array binding signal intensity
1,B1,10.5
2,B2,34.5
3,B3,373

# Molecular target: AgCyk3
# Experiment: as above
# Method in brief: as §1
row,Binder,SPOT peptide array binding signal intensity
1,B1,1.5
2,B2,1
3,B3,≤ 0

# Molecular target: AgFus1
# Experiment: as above
# Method in brief: as §1
row,Binder,SPOT peptide array binding signal intensity
1,B1,10
2,B2,6
3,B3,≤ 0

# Molecular target: AgHof1
# Experiment: as above
# Method in brief: as §1
row,Binder,SPOT peptide array binding signal intensity
1,B1,5.5
2,B2,18.5
3,B3,415

# Molecular target: AgHse1
# Experiment: as above
# Method in brief: as §1
row,Binder,SPOT peptide array binding signal intensity
1,B1,≤ 0
2,B2,≤ 0
3,B3,102

# Molecular target: AgLsb1
# Experiment: as above
# Method in brief: as §1
row,Binder,SPOT peptide array binding signal intensity
1,B1,1
2,B2,≤ 0
3,B3,676

# Molecular target: AgLsb4
# Experiment: as above
# Method in brief: as §1
row,Binder,SPOT peptide array binding signal intensity
1,B1,12
2,B2,≤ 0
3,B3,48

# Molecular target: AgMyo5
# Experiment: as above
# Method in brief: as §1
row,Binder,SPOT peptide array binding signal intensity
1,B1,0.25
2,B2,≤ 0
3,B3,36.8

# Molecular target: AgNbp2
# Experiment: as above
# Method in brief: as §1
row,Binder,SPOT peptide array binding signal intensity
1,B1,≤ 0
2,B2,≤ 0
3,B3,3960

# Molecular target: AgRvs167
# Experiment: as above
# Method in brief: as §1
row,Binder,SPOT peptide array binding signal intensity
1,B1,1.83
2,B2,0.167
3,B3,230

# Molecular target: AgSho1
# Experiment: as above
# Method in brief: as §1
row,Binder,SPOT peptide array binding signal intensity
1,B1,≤ 0
2,B2,45
3,B3,296

# Molecular target: AgSla1-D1-D2
# Experiment: as above
# Method in brief: as §1
row,Binder,SPOT peptide array binding signal intensity
1,B1,≤ 0
2,B2,≤ 0
3,B3,≤ 0

# Molecular target: AgSla1-D3
# Experiment: as above
# Method in brief: as §1
row,Binder,SPOT peptide array binding signal intensity
1,B1,0.75
2,B2,2
3,B3,380

# Molecular target: CaAbp1-D1
# Experiment: as above
# Method in brief: as §1
row,Binder,SPOT peptide array binding signal intensity
1,B1,129
2,B2,1790
3,B3,2320

# Molecular target: CaAbp1-D2
# Experiment: as above
# Method in brief: as §1
row,Binder,SPOT peptide array binding signal intensity
1,B1,1
2,B2,3130
3,B3,4330

# Molecular target: CaBbc1
# Experiment: as above
# Method in brief: as §1
row,Binder,SPOT peptide array binding signal intensity
1,B1,552
2,B2,50.8
3,B3,1870

# Molecular target: CaBem1-D1
# Experiment: as above
# Method in brief: as §1
row,Binder,SPOT peptide array binding signal intensity
1,B1,5
2,B2,≤ 0
3,B3,12.5

# Molecular target: CaBzz1-D1
# Experiment: as above
# Method in brief: as §1
row,Binder,SPOT peptide array binding signal intensity
1,B1,116
2,B2,1480
3,B3,5970

# Molecular target: CaBzz1-D2
# Experiment: as above
# Method in brief: as §1
row,Binder,SPOT peptide array binding signal intensity
1,B1,67.5
2,B2,262
3,B3,2940

# Molecular target: CaCyk3
# Experiment: as above
# Method in brief: as §1
row,Binder,SPOT peptide array binding signal intensity
1,B1,67.5
2,B2,≤ 0
3,B3,61.5

# Molecular target: CaFus1
# Experiment: as above
# Method in brief: as §1
row,Binder,SPOT peptide array binding signal intensity
1,B1,≤ 0
2,B2,≤ 0
3,B3,28.5

# Molecular target: CaHof1
# Experiment: as above
# Method in brief: as §1
row,Binder,SPOT peptide array binding signal intensity
1,B1,≤ 0
2,B2,0.75
3,B3,≤ 0

# Molecular target: CaHse1
# Experiment: as above
# Method in brief: as §1
row,Binder,SPOT peptide array binding signal intensity
1,B1,1.5
2,B2,8.5
3,B3,1200

# Molecular target: CaLsb1
# Experiment: as above
# Method in brief: as §1
row,Binder,SPOT peptide array binding signal intensity
1,B1,≤ 0
2,B2,0.5
3,B3,0.5

# Molecular target: CaLsb4
# Experiment: as above
# Method in brief: as §1
row,Binder,SPOT peptide array binding signal intensity
1,B1,40
2,B2,≤ 0
3,B3,2220

# Molecular target: CaMyo5
# Experiment: as above
# Method in brief: as §1
row,Binder,SPOT peptide array binding signal intensity
1,B1,≤ 0
2,B2,≤ 0
3,B3,2.5

# Molecular target: CaNbp2
# Experiment: as above
# Method in brief: as §1
row,Binder,SPOT peptide array binding signal intensity
1,B2,≤ 0
2,B3,1040

# Molecular target: CaRvs167
# Experiment: as above
# Method in brief: as §1
row,Binder,SPOT peptide array binding signal intensity
1,B2,0.333
2,B3,170

# Molecular target: CaRvs167-3
# Experiment: as above
# Method in brief: as §1
row,Binder,SPOT peptide array binding signal intensity
1,B2,3.5
2,B3,1

# Molecular target: CaSho1
# Experiment: as above
# Method in brief: as §1
row,Binder,SPOT peptide array binding signal intensity
1,B2,24
2,B3,94

# Molecular target: CaSla1-D1-D2
# Experiment: as above
# Method in brief: as §1
row,Binder,SPOT peptide array binding signal intensity
1,B2,≤ 0
2,B3,3890

# Molecular target: CaSla1-D3
# Experiment: as above
# Method in brief: as §1
row,Binder,SPOT peptide array binding signal intensity
1,B2,≤ 0
2,B3,250

# Molecular target: ScAbp1
# Experiment: as above
# Method in brief: as §1
row,Binder,SPOT peptide array binding signal intensity
1,B2,2120
2,B3,2860

# Molecular target: ScBbc1
# Experiment: as above
# Method in brief: as §1
row,Binder,SPOT peptide array binding signal intensity
1,B2,≤ 0
2,B3,270

# Molecular target: ScBem1-D1
# Experiment: as above
# Method in brief: as §1
row,Binder,SPOT peptide array binding signal intensity
1,B2,≤ 0
2,B3,9

# Molecular target: ScBzz1-D1
# Experiment: as above
# Method in brief: as §1
row,Binder,SPOT peptide array binding signal intensity
1,B2,1
2,B3,565

# Molecular target: ScBzz1-D2
# Experiment: as above
# Method in brief: as §1
row,Binder,SPOT peptide array binding signal intensity
1,B2,46.5
2,B3,33

# Molecular target: ScCyk3
# Experiment: as above
# Method in brief: as §1
row,Binder,SPOT peptide array binding signal intensity
1,B2,≤ 0
2,B3,7

# Molecular target: ScFus1
# Experiment: as above
# Method in brief: as §1
row,Binder,SPOT peptide array binding signal intensity
1,B2,1
2,B3,1

# Molecular target: ScHof1
# Experiment: as above
# Method in brief: as §1
row,Binder,SPOT peptide array binding signal intensity
1,B2,1.5
2,B3,1.5

# Molecular target: ScHse1
# Experiment: as above
# Method in brief: as §1
row,Binder,SPOT peptide array binding signal intensity
1,B2,16.5
2,B3,≤ 0

# Molecular target: ScLsb1
# Experiment: as above
# Method in brief: as §1
row,Binder,SPOT peptide array binding signal intensity
1,B2,≤ 0
2,B3,452

# Molecular target: ScLsb2
# Experiment: as above
# Method in brief: as §1
row,Binder,SPOT peptide array binding signal intensity
1,B2,≤ 0
2,B3,1030

# Molecular target: ScLsb3
# Experiment: as above
# Method in brief: as §1
row,Binder,SPOT peptide array binding signal intensity
1,B2,1270
2,B3,4390

# Molecular target: ScLsb4
# Experiment: as above
# Method in brief: as §1
row,Binder,SPOT peptide array binding signal intensity
1,B2,≤ 0
2,B3,52.5

# Molecular target: ScMyo3
# Experiment: as above
# Method in brief: as §1
row,Binder,SPOT peptide array binding signal intensity
1,B2,0.5
2,B3,80.5

# Molecular target: ScMyo5
# Experiment: as above
# Method in brief: as §1
row,Binder,SPOT peptide array binding signal intensity
1,B2,≤ 0
2,B3,50.2

# Molecular target: ScNbp2
# Experiment: as above
# Method in brief: as §1
row,Binder,SPOT peptide array binding signal intensity
1,B2,4
2,B3,5230

# Molecular target: ScPex13
# Experiment: as above
# Method in brief: as §1
row,Binder,SPOT peptide array binding signal intensity
1,B2,138
2,B3,869

# Molecular target: ScRvs167
# Experiment: as above
# Method in brief: as §1
row,Binder,SPOT peptide array binding signal intensity
1,B2,≤ 0
2,B3,1400

# Molecular target: ScSho1
# Experiment: as above
# Method in brief: as §1
row,Binder,SPOT peptide array binding signal intensity
1,B2,280
2,B3,2740

# Molecular target: ScSla1-D1-D2
# Experiment: as above
# Method in brief: as §1
row,Binder,SPOT peptide array binding signal intensity
1,B2,≤ 0
2,B3,2100

# Molecular target: ScSla1-D3
# Experiment: as above
# Method in brief: as §1
row,Binder,SPOT peptide array binding signal intensity
1,B2,3
2,B3,331

# Molecular target: SpAbp1-D1
# Experiment: as above
# Method in brief: as §1
row,Binder,SPOT peptide array binding signal intensity
1,B2,2240
2,B3,2240

# Molecular target: SpBbc1
# Experiment: as above
# Method in brief: as §1
row,Binder,SPOT peptide array binding signal intensity
1,B2,3.5
2,B3,26

# Molecular target: SpBzz1-D1
# Experiment: as above
# Method in brief: as §1
row,Binder,SPOT peptide array binding signal intensity
1,B2,235
2,B3,2030

# Molecular target: SpBzz1-D2
# Experiment: as above
# Method in brief: as §1
row,Binder,SPOT peptide array binding signal intensity
1,B2,≤ 0
2,B3,198
3,B4,≤ 0

# Molecular target: SpCyk3
# Experiment: as above
# Method in brief: as §1
row,Binder,SPOT peptide array binding signal intensity
1,B2,≤ 0
2,B3,5
3,B4,0.5

# Molecular target: SpHof1
# Experiment: as above
# Method in brief: as §1
row,Binder,SPOT peptide array binding signal intensity
1,B2,0.75
2,B3,186
3,B4,2

# Molecular target: SpHof1-2
# Experiment: as above
# Method in brief: as §1
row,Binder,SPOT peptide array binding signal intensity
1,B2,6.5
2,B3,20.2
3,B4,≤ 0

# Molecular target: SpHof1-3
# Experiment: as above
# Method in brief: as §1
row,Binder,SPOT peptide array binding signal intensity
1,B2,86
2,B3,372
3,B4,591

# Molecular target: SpHse1
# Experiment: as above
# Method in brief: as §1
row,Binder,SPOT peptide array binding signal intensity
1,B2,0.75
2,B3,126
3,B4,2430

# Molecular target: SpLsb1
# Experiment: as above
# Method in brief: as §1
row,Binder,SPOT peptide array binding signal intensity
1,B2,138
2,B3,1720
3,B4,≤ 0

# Molecular target: SpLsb4
# Experiment: as above
# Method in brief: as §1
row,Binder,SPOT peptide array binding signal intensity
1,B2,≤ 0
2,B3,1110
3,B4,≤ 0

# Molecular target: SpMyo1
# Experiment: as above
# Method in brief: as §1
row,Binder,SPOT peptide array binding signal intensity
1,B2,≤ 0
2,B3,151
3,B4,≤ 0

# Molecular target: SpNbp2
# Experiment: as above
# Method in brief: as §1
row,Binder,SPOT peptide array binding signal intensity
1,B2,≤ 0
2,B3,48.5
3,B4,32.5

# Molecular target: SpPex13
# Experiment: as above
# Method in brief: as §1
row,Binder,SPOT peptide array binding signal intensity
1,B2,1.5
2,B3,≤ 0
3,B4,2

# Molecular target: SpRvs167
# Experiment: as above
# Method in brief: as §1
row,Binder,SPOT peptide array binding signal intensity
1,B2,33.3
2,B3,1860
3,B4,≤ 0

# Molecular target: SpSla1-D1-D2
# Experiment: as above
# Method in brief: as §1
row,Binder,SPOT peptide array binding signal intensity
1,B2,≤ 0
2,B3,576
3,B4,≤ 0

# Molecular target: SpSla1-D3
# Experiment: as above
# Method in brief: as §1
row,Binder,SPOT peptide array binding signal intensity
1,B2,1
2,B3,≤ 0
3,B4,≤ 0
